Test results as given in the antibiotic and cytotoxicity screens of Wong et al. (2023).
The campaign covered roughly 39,000 compounds. About 3,300 (8.5%) were called active. The entries come from a sample that favours actives as a whole.

The compounds below were run on HepG2 (assay: cytotoxicity call (relative viability < 0.9)). Conditions: 10 µM.
With `C[C@@H]1CN([C@@H](C)CO)S(=O)(=O)c2ccc(C#CC3CCCCC3)cc2O[C@H]1CN(C)C(=O)Cc1ccncc1` the cytotoxicity call was “inactive”. With `C[C@H](CO)N1C[C@H](C)[C@@H](CN(C)C(=O)c2cc(Cl)cc(Cl)c2)OCc2ccccc2-c2c(n(C)c3ccccc23)C1=O` the cytotoxicity call was “active”. In the case of `Cc1c2oc3c(C)ccc(C(=O)N[C@@H]4C(=O)N[C@H](C(C)C)C(=O)N5CCC[C@H]5C(=O)N(C)CC(=O)N(C)[C@@H](C(C)C)C(=O)O[C@@H]4C)c3nc-2c(C(=O)N[C@@H]2C(=O)N[C@H](C(C)C)C(=O)N3CCC[C@H]3C(=O)N(C)CC(=O)N(C)[C@@H](C(C)C)C(=O)O[C@@H]2C)c(N)c1=O`, the cytotoxicity call is reported as “active”. In the case of `COc1ccc(S(=O)(=O)N(C)C[C@@H]2Oc3ncc(C#Cc4ccccc4)cc3C(=O)N([C@H](C)CO)C[C@@H]2C)cc1`, the cytotoxicity call is reported as “inactive”. For `C=CCOC(=O)[C@@H]1[C@H]2C(=O)O[C@H](c3ccccc3)[C@H](c3ccccc3)N2[C@H](c2ccc(OCCOC(=O)NCCCCCC(=O)NO)cc2)[C@]12C(=O)Nc1ccccc12`, the cytotoxicity call was “inactive”. `OCC(O)C(O)CO` (stereo not drawn) was tested, and the cytotoxicity call was “inactive”. For `C[C@@H]1CCCCO[C@H](CN(C)Cc2ccc3c(c2)OCO3)[C@@H](C)CN([C@@H](C)CO)C(=O)c2cc(NC(=O)CCC(F)(F)F)ccc2O1`, the cytotoxicity call was “inactive”. For `Cc1ccc(S(=O)(=O)N(C)C[C@H]2OCCCC[C@H](C)Oc3ccc(NC(=O)NC4CCCCC4)cc3C(=O)N([C@@H](C)CO)C[C@@H]2C)cc1`, the cytotoxicity call was “inactive”. For `C[C@@H]1CN([C@@H](C)CO)S(=O)(=O)c2ccc(C#CCN(C)C)cc2O[C@H]1CN(C)Cc1ccc2c(c1)OCO2`, the cytotoxicity call was “inactive”. `C[C@@H]1CN([C@@H](C)CO)C(=O)c2cc(NC(=O)Nc3ccc(F)cc3)ccc2O[C@@H](C)CCCCO[C@@H]1CN(C)S(=O)(=O)c1ccc(F)cc1` was tested, and the cytotoxicity call was “inactive”. In the case of `OC[C@@H]1CCCN1`, the cytotoxicity call is reported as “inactive”. `COc1cc(/C=C/C(=O)NCCCNC(=O)/C=C/c2cc(OC)c(OC)c(OC)c2)cc(OC)c1OC` was tested, and the cytotoxicity call was “inactive”. In the case of `O=C(NCCCO)C(=O)NC[C@H]1COc2ccccc2O1`, the cytotoxicity call is reported as “inactive”. In the case of `C[C@@H]1CN([C@H](C)CO)C(=O)Cc2cc(NC(=O)CCC(F)(F)F)ccc2O[C@@H]1CN(C)Cc1ccc(C(=O)Nc2ccccc2N)cc1`, the cytotoxicity call is reported as “inactive”. In the case of `CN1C(=O)c2cc(NC(=O)c3cccs3)ccc2OC[C@H]2O[C@H](CC(=O)NCCN3CCCCC3)CC[C@H]21`, the cytotoxicity call is reported as “inactive”. `OC1(c2ccc(Cl)c(C(F)(F)F)c2)CCN(CCCC(c2ccc(F)cc2)c2ccc(F)cc2)CC1` [listing 1 of 2 here] was tested, and the cytotoxicity call was “active”. In the case of `COc1ccc(S(=O)(=O)Nc2ccc3c(c2)CC(=O)N([C@H](C)CO)C[C@H](C)[C@H](CN(C)Cc2ccc(Oc4ccccc4)cc2)O3)cc1`, the cytotoxicity call is reported as “active”. `C[C@H](CO)N1C[C@H](C)[C@H](CN(C)C(=O)Nc2ccccc2)OCCCC[C@H](C)Oc2ccc(NC(=O)c3ccccc3)cc2C1=O` was tested, and the cytotoxicity call was “inactive”. In the case of `C[C@@H]1CN([C@@H](C)CO)C(=O)c2cc(NS(=O)(=O)c3ccc(Cl)cc3)ccc2O[C@@H](C)CCCCO[C@H]1CN(C)C(=O)C1CCCCC1`, the cytotoxicity call is reported as “inactive”. In the case of `C[C@@H]1CN([C@@H](C)CO)S(=O)(=O)c2ccc(C#Cc3ccccc3F)cc2O[C@@H]1CN(C)CC1CC1`, the cytotoxicity call is reported as “inactive”. In the case of `COC(=O)C[C@@H]1CC[C@H]2[C@H](COc3ccc(NS(=O)(=O)c4ccccc4Cl)cc3C(=O)N2C)O1`, the cytotoxicity call is reported as “inactive”. `COc1ccc(NC(=O)Nc2ccc3c(c2)C(=O)N([C@@H](C)CO)C[C@@H](C)[C@H](CN(C)Cc2ccc(-c4ccccc4)cc2)O3)cc1` was tested, and the cytotoxicity call was “active”. In the case of `C[C@@H]1CN([C@H](C)CO)C(=O)c2cc(NS(=O)(=O)c3cccs3)ccc2O[C@@H]1CN(C)Cc1ccncc1`, the cytotoxicity call is reported as “inactive”. With `C[C@H](CO)N1C[C@H](C)[C@@H](CN(C)Cc2ccc3c(c2)OCO3)OCCCC[C@H](C)Oc2ccc(NC(=O)Cc3ccccc3)cc2C1=O` the cytotoxicity call was “inactive”. For `CC(C)(C)[S@@](=O)N1Cc2cc(C(=O)N3CCCCC3)nc(-c3cccc(C4=CCCC4)c3)c2[C@H]1CCO`, the cytotoxicity call was “inactive”. In the case of `C[C@H](CO)N1C[C@H](C)[C@@H](CN(C)Cc2ccc(-c3ccccc3)cc2)Oc2ccc(NS(=O)(=O)c3ccccc3)cc2C1=O`, the cytotoxicity call is reported as “inactive”. For `C[C@H]1CCCCO[C@@H](CN(C)C(=O)Nc2ccc(C(F)(F)F)cc2)[C@@H](C)CN([C@@H](C)CO)C(=O)c2cc(NC(=O)Nc3ccccc3)ccc2O1`, the cytotoxicity call was “inactive”. With `C[C@H](CO)N1C[C@H](C)[C@@H](CN(C)C(=O)Nc2cccc3ccccc23)OCCCC[C@H](C)Oc2ccc(NS(=O)(=O)c3ccccc3)cc2C1=O` the cytotoxicity call was “inactive”. In the case of `CC(C)(C)NCC(O)COc1nsnc1N1CCOCC1.O=C(O)C=CC(=O)O` (stereo not drawn), the cytotoxicity call is reported as “inactive”. In the case of `OC1(c2ccc(Cl)c(C(F)(F)F)c2)CCN(CCCC(c2ccc(F)cc2)c2ccc(F)cc2)CC1` [listing 2 of 2 here], the cytotoxicity call is reported as “active”. In the case of `C[C@@H]1CCCCO[C@H](CN(C)Cc2ccc(Cl)c(Cl)c2)[C@@H](C)CN([C@H](C)CO)C(=O)c2cc(NS(=O)(=O)c3ccccc3)ccc2O1`, the cytotoxicity call is reported as “inactive”. `CC(C)(C)OC(=O)C[C@@H]1CC=CC[C@@H](CC(=O)N[C@H](CO)Cc2ccccc2)C(=O)N[C@@H](C(C)(C)C)COC1=O` was tested, and the cytotoxicity call was “inactive”. With `CCCn1c(=O)c(C)cn2nc(N)nc12` the cytotoxicity call was “inactive”. With `CN1CCN(c2ccc(OC(F)(F)F)c(Nc3ncc4c(n3)-c3c(c(C(N)=O)nn3CCO)CC4)c2)CC1` the cytotoxicity call was “active”. With `C[C@@H]1CN([C@@H](C)CO)C(=O)Cc2cc(NC(=O)CCN3CCOCC3)ccc2O[C@@H]1CN(C)S(=O)(=O)c1ccccc1` the cytotoxicity call was “inactive”. `C[C@@H]1CN([C@@H](C)CO)C(=O)Cc2cc(NC(=O)Cc3ccccc3)ccc2O[C@@H]1CN(C)Cc1ccc(C(F)(F)F)cc1` was tested, and the cytotoxicity call was “active”. With `C[C@@H]1CN([C@H](C)CO)C(=O)c2cccc(NC(=O)c3ccc(-c4nccs4)cc3)c2O[C@H]1CN(C)CC1CCCCC1` the cytotoxicity call was “active”. For `COc1ccc(NC(=O)Nc2ccc3c(c2)CC(=O)N([C@@H](C)CO)C[C@H](C)[C@@H](CN(C)Cc2ccc(C(F)(F)F)cc2)O3)cc1`, the cytotoxicity call was “inactive”. In the case of `CS(=O)(=O)N1C[C@H](O)COC[C@@H]2O[C@@H](CC(=O)NCc3ccccc3)CC[C@H]21`, the cytotoxicity call is reported as “inactive”. With `COc1ccc(S(=O)(=O)N(C)C[C@H]2Oc3ccc(NC(=O)Cc4ccccc4)cc3C(=O)N([C@@H](C)CO)C[C@@H]2C)cc1` the cytotoxicity call was “inactive”. In the case of `C[C@@H]1CCCCO[C@@H](CN(C)Cc2ccc(C(=O)O)cc2)[C@@H](C)CN([C@@H](C)CO)C(=O)c2cc(NC(=O)Nc3cccc4ccccc34)ccc2O1`, the cytotoxicity call is reported as “inactive”. `Cn1cnc(S(=O)(=O)N2C[C@@H](O)COC[C@H]3O[C@H](CC(=O)NCc4ccc(F)cc4)CC[C@@H]32)c1` was tested, and the cytotoxicity call was “inactive”. With `C[C@H](CO)N1C[C@H](C)[C@H](CN(C)Cc2ccc(C(=O)Nc3ccccc3N)cc2)Oc2ccc(NS(=O)(=O)c3cn(C)cn3)cc2C1=O` the cytotoxicity call was “inactive”. `O=C(CN1CCOCC1)N[C@H]1CC[C@H](CCNC(=O)C2CCC2)O[C@H]1CO` was tested, and the cytotoxicity call was “inactive”. For `COc1ccc(S(=O)(=O)Nc2ccc3c(c2)CC(=O)N([C@H](C)CO)C[C@H](C)[C@@H](CN(C)Cc2ccc(Cl)c(Cl)c2)O3)cc1`, the cytotoxicity call was “inactive”. With `O=C1O[C@@H](c2ccccc2)[C@@H](c2ccccc2)N2[C@@H](c3ccc(OCCO)cc3)[C@]3(C(=O)Nc4ccc(C#CC5(O)CCCCCC5)cc43)[C@@H](C(=O)NC[C@H](O)c3ccccc3)[C@H]12` the cytotoxicity call was “inactive”. With `Cc1noc(C)c1S(=O)(=O)Nc1cccc2c1O[C@H](CN(C)C(=O)NC(C)C)[C@H](C)CN([C@@H](C)CO)C2=O` the cytotoxicity call was “inactive”. For `C[C@@H]1CCCCO[C@H](CN(C)C(=O)Nc2ccc3c(c2)OCO3)[C@H](C)CN([C@H](C)CO)C(=O)c2cc(NC(=O)Nc3ccccc3)ccc2O1`, the cytotoxicity call was “inactive”. In the case of `C[C@H]1CN([C@@H](C)CO)C(=O)c2cccc(NS(=O)(=O)c3ccccc3)c2O[C@H]1CN(C)Cc1ccc(Cl)c(Cl)c1`, the cytotoxicity call is reported as “inactive”. In the case of `C[C@@H]1CN([C@H](C)CO)C(=O)c2cccc(NC(=O)C3CCCCC3)c2O[C@H]1CN(C)C(=O)Nc1cccc2ccccc12`, the cytotoxicity call is reported as “inactive”. With `COCC(=O)NCc1cc(=O)n2c(n1)CN(c1ncccn1)CCC2` the cytotoxicity call was “inactive”. `CC1C=CC=CC=CC=CC=CC=CC=CC(OC2OC(C)C(O)C(N)C2O)CC(O)C(C(=O)O)C(O)CC(=O)CC(O)CC(O)CC(O)CC(=O)CCCC(=O)CC(=O)OC1C(C)CC(C)C(O)CC(=O)c1ccc(N)cc1` (stereo not drawn) was tested, and the cytotoxicity call was “active”. In the case of `CCCCC(=O)OCC(=O)[C@]1(O)Cc2c(O)c3c(c(O)c2[C@@H](O[C@H]2C[C@H](NC(=O)C(F)(F)F)[C@H](O)[C@H](C)O2)C1)C(=O)c1c(OC)cccc1C3=O`, the cytotoxicity call is reported as “active”. `C[C@@H]1CN([C@H](C)CO)C(=O)c2cc(NC(=O)C3CCCCC3)ccc2O[C@@H](C)CCCCO[C@@H]1CN(C)CC1CCCCC1` was tested, and the cytotoxicity call was “active”. With `CCNC(=O)C[C@H]1C=C[C@@H](NC(=O)C2CCOCC2)[C@H](CO)O1` the cytotoxicity call was “inactive”. `C[C@@H]1CN([C@H](C)CO)C(=O)c2cc(NS(=O)(=O)c3ccc(Cl)cc3)ccc2O[C@H]1CN(C)Cc1ccc(Oc2ccccc2)cc1` was tested, and the cytotoxicity call was “active”. With `Cc1ccc(S(=O)(=O)Nc2ccc3c(c2)CC(=O)N([C@H](C)CO)C[C@H](C)[C@@H](CN(C)Cc2ccc(-c4ccccc4)cc2)O3)cc1` the cytotoxicity call was “active”. `Cc1ccc(S(=O)(=O)N(C)C[C@@H]2Oc3ccc(NC(=O)Nc4ccc(C(F)(F)F)cc4)cc3C(=O)N([C@H](C)CO)C[C@H]2C)cc1` was tested, and the cytotoxicity call was “inactive”. For `C[C@H](CO)N1C[C@H](C)[C@H](CN(C)C(=O)Nc2ccccc2)Oc2ccc(NC(=O)CCCN(C)C)cc2C1=O`, the cytotoxicity call was “inactive”. With `Cc1ccc(S(=O)(=O)Nc2ccc3c(c2)C(=O)N([C@@H](C)CO)C[C@H](C)[C@@H](CN(C)S(C)(=O)=O)OCCCC[C@H](C)O3)cc1` the cytotoxicity call was “inactive”. In the case of `CCOC(=O)N(C)C[C@H]1OCc2cnnn2CCCC(=O)N([C@@H](C)CO)C[C@H]1C`, the cytotoxicity call is reported as “inactive”. In the case of `CC(C)NC(=O)N(C)C[C@@H]1Oc2c(NC(=O)C3CCOCC3)cccc2C(=O)N([C@H](C)CO)C[C@@H]1C`, the cytotoxicity call is reported as “inactive”. `C[C@@H]1CN([C@@H](C)CO)S(=O)(=O)c2ccc(C#Cc3ccccc3F)cc2O[C@H]1CN(C)C(=O)Cc1cccnc1` was tested, and the cytotoxicity call was “inactive”. `CCC(=O)OC1C2CC3=C4CC(=O)OC(c5ccoc5)C4(C)CCC3C(C)(C2=O)C(CC(=O)OC)C1(C)C` (stereo not drawn) was tested, and the cytotoxicity call was “inactive”. For `C[C@@H]1CN([C@@H](C)CO)S(=O)(=O)c2ccc(C#CC3CC3)cc2O[C@H]1CN(C)Cc1ccc(F)cc1`, the cytotoxicity call was “inactive”. With `C[C@H](CO)N1C[C@H](C)[C@@H](CN(C)S(=O)(=O)c2ccc(Cl)cc2)OCCCC[C@H](C)Oc2ccc(NS(=O)(=O)c3ccc(F)cc3)cc2C1=O` the cytotoxicity call was “inactive”. With `COc1ccc(NC(=O)Nc2ccc3c(c2)C(=O)N([C@@H](C)CO)C[C@@H](C)[C@@H](CN(C)Cc2ccc(-c4ccccc4)cc2)O3)cc1` the cytotoxicity call was “active”. For `C[C@@H]1CCCCO[C@@H](CN(C)C(=O)Nc2cccc3ccccc23)[C@H](C)CN([C@H](C)CO)C(=O)c2cc(NS(=O)(=O)c3ccc(Cl)cc3)ccc2O1`, the cytotoxicity call was “active”. With `CCNC1CC(N)C(OC2OC(CN)=CCC2N)C(O)C1OC1OCC(C)(O)C(NC)C1O.O=S(=O)(O)O.O=S(=O)(O)O` (stereo not drawn) the cytotoxicity call was “inactive”. `C[C@@H]1CCCCO[C@H](CN(C)Cc2ccccc2)[C@H](C)CN([C@H](C)CO)C(=O)c2cc(NC(=O)Nc3ccccc3)ccc2O1` was tested, and the cytotoxicity call was “inactive”. With `O=C1CN(S(=O)(=O)Cc2ccccc2)C[C@@H]2[C@H](c3ccc(C#Cc4ccc(F)cc4)cc3)[C@H](CO)N12` the cytotoxicity call was “inactive”. For `C=C(C)C1=NC(C)(C)C[C@H](C)O1`, the cytotoxicity call was “inactive”. With `C/C=C(\C(C)=N\O)c1ccccc1` the cytotoxicity call was “inactive”.
